# A number with no mark means an inactive call. The source made the active and inactive calls. Calls follow the shape of the dose curve; as a rule, active = well fitted curve in the direction sought with a large enough effect in the repeat runs; inconclusive = weak or mixed curves; inactive = flat fitted curve, though single readings scatter.
# Test: qHTS assay to test for compound auto fluorescence at 590 nm (red) in HEK293 cells (AID 720679)
# Settings: red autofluorescence 540/590 nm; series mostly up to 91.3 µM; fluorescence, % of fluorescent control: at the top concentration
# In short: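 Intensity at 540nm excitation and 590nm emission is reported as Rose Bengal sodium-equivalent autofluorescence. Measurements followed overnight exposure (37C, 5% CO2) of HEK293 cells, 2,000 per well, to 23 nL compound.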
# % is scaled to controls: 0 for no effect and ±100 for the full control effect.
Structure (SMILES),"fluorescence, % of fluorescent control",outcome
Nc1ccc(C(=O)OCCCOC(=O)c2ccc(N)cc2)cc1,0.168%,
CSc1ccc(Oc2ccc(S(N)(=O)=O)cc2CN(C)C)cc1C,0.53%,
NC(=O)N(O)[C@@H]1COc2cc(OCc3ccccc3)ccc21,0.185%,
N#C/C(=C1/SC[C@@H](c2ccc(Cl)cc2Cl)S1)n1ccnc1,,inactive
c1cc[c]([Bi]([c]2ccccc2)[c]2ccccc2)cc1,-0.463%,
CC(=O)OCC(=O)[C@@]12OC(C)(C)O[C@@H]1C[C@H]1[C@@H]3C[C@H](F)C4=CC(=O)C=C[C@]4(C)[C@@]3(F)[C@@H](O)C[C@@]12C,0.156% [at 18.6 µM],
CCCCCCOC(=O)CCCCCCCC(=O)OCCCCCC,-0.362%,
O=C(Nc1ccccc1)Nc1ccccc1,0.144%,
CC(N)CN (stereo not drawn),0.267% [at 95.7 µM],
O=C(CCCN1CCN(c2ccc(F)cc2)CC1)NC1c2ccccc2CSc2ccccc21 (stereo not drawn),-0.0642% [at 46 µM],
CCc1cccc(N(C)C(N)=Nc2cccc3ccccc23)c1,-0.104% [at 46 µM],
O=C(CCC1CCN(Cc2ccccc2)CC1)c1ccc2c(c1)NCCCC2,-0.153% [at 46 µM],
CN(C)C(=O)Nc1ccc(Oc2ccc(Cl)cc2)cc1,8.3e-05%,
CC(C)C(OC(=O)c1ccccc1)C(C)(C)COC(=O)c1ccccc1 (stereo not drawn),-0.153%,
Cc1nccn1-c1ccc(Sc2cccc(C3(C(N)=O)CCOCC3)c2)cc1,-0.344%,
CCCCN(CCCC)C(=S)SSC(=S)N(CCCC)CCCC,-0.275%,
Cc1c(C(=O)NN2CCCCC2)nn(-c2ccc(Cl)cc2Cl)c1-c1ccc(Cl)cc1,0.529% [at 46 µM],
Brc1cc(-c2ccc(Br)c(Br)c2Br)cc(Br)c1Br,0.274% [at 46 µM],

# From PubChem BioAssay (Tox21)
